Consider ten molecules from PubChem BioAssay (NCI).

A short description of test [1]: NCI Yeast Anticancer Drug Screen. Data for the rad50 strain (AID 155).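 Note: 0% = growth of vehicle-only cultures of the same strain.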 As to conditions: S. cerevisiae rad50 strain growth inhibition, hits give high values. The method in brief: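 Growth of the mutant yeast was measured after compound exposure and referenced to vehicle-treated cultures.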
Test [2] in a line: NCI Yeast Anticancer Drug Screen. Data for the mec2-1 strain (AID 157). As to conditions: S. cerevisiae mec2-1 strain, hits give high values. The method in brief:
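Growth inhibition is read against vehicle-treated controls after compound exposure of the mec2-1 yeast strain, which is defective in DNA damage repair or cell cycle control.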

Test [3] can be described thus: NCI Yeast Anticancer Drug Screen. Data for the sgs1 mgt1 strain (AID 161).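 Note: 0% = growth of cultures given vehicle only.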 To be noted: S. cerevisiae sgs1 mgt1 strain, hits give high values. A digest of the protocol:
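Compounds are added to genetically altered yeast, and growth is compared with cultures given vehicle alone to give percent inhibition.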

Test [4] in a line: NCI Yeast Anticancer Drug Screen. Data for the cln2 rad14 strain (AID 165).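 Note: 0% = growth equal to vehicle treated cultures.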 As to conditions: S. cerevisiae cln2 rad14 strain, hits give high values. The method in brief: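 Growth inhibition, relative to vehicle-treated controls, is the read-out. The test organism is a yeast strain with defined genetic alterations, cln2 rad14.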
A short description of test [5]: NCI Yeast Anticancer Drug Screen. Data for the bub3 strain (AID 167). To be noted: S. cerevisiae bub3 mutant strain, hits give high values. The method in brief: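 Whole-cell yeast assay. The mutant strain was incubated with compounds, and growth inhibition was determined by comparison with vehicle-treated cells.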
Test [6] can be described thus: NCI Yeast Anticancer Drug Screen. Data for the mlh1 rad18 strain (AID 175). As to conditions: S. cerevisiae mlh1 rad18 strain growth inhibition, hits give high values. The method in brief:
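Cells of a genetically altered yeast strain, deficient in DNA damage repair, were treated with compound. Their growth was then compared with that of vehicle-treated cultures to give inhibition.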

The mark [7] stands for this setting: at 5.0 µM (retest, dose inferred, filed as 0.5).
The mark [8] stands for this setting: at 50.0 µM (retest, dose inferred, filed as 5.0).

About 79,000 compounds went through this panel and 15% of them were active in at least one assay; those are over-represented in the sample as a whole. A number with no mark means an inactive call. Activity calls are given as the source filed them. Cut-off read from the data, not from the text of the source: active = growth inhibition above about 70%; inactive = the rest.

With `CCCCC(CC)CNc1ncnc2c1cnn2C` (stereo not given), the growth inhibition is 1% in test [1] (setting [7]); 92% (active) in test [1] (setting [8]); 36.7% in test [1] (at 50.0 µM); -3% in test [2] (setting [7]); 91% (active) in test [2] (setting [8]); -1.45% in test [2] (at 50.0 µM). For the same molecule, the growth inhibition in test [3] (setting [7]) is 1%; in test [3] (setting [8]), 94% (active); in test [3] (at 50.0 µM), 91.7% (active); in test [4] (setting [7]), -10%; in test [4] (setting [8]), 89% (active); in test [4] (at 50.0 µM), 20.9%. Also, the growth inhibition in test [5] (setting [7]) is 0%; in test [5] (setting [8]) it was 96% (active); in test [5] (at 50.0 µM) it was 48.4%; in test [6] (setting [7]), 14%; in test [6] (setting [8]), 96% (active); in test [6] (at 50.0 µM), 32.8%.
On to `Cc1ccc(C(CN(C)C)C(=O)c2ccccc2)cc1C` (stereo not given), for which the growth inhibition is -4% in test [1] (setting [7]); 97% (active) in test [1] (setting [8]); 4.8% in test [1] (at 50.0 µM); -2% in test [2] (setting [7]); 97% (active) in test [2] (setting [8]); 3.35% in test [2] (at 50.0 µM). For the same molecule, the growth inhibition is -4% in test [3] (setting [7]); 93% (active) in test [3] (setting [8]); 36.3% in test [3] (at 50.0 µM); -3% in test [4] (setting [7]); 42% in test [4] (setting [8]); -23.6% in test [4] (at 50.0 µM). Besides, the growth inhibition was -2% in test [5] (setting [7]); 97% (active) in test [5] (setting [8]); 69.4% in test [5] (at 50.0 µM); -6% in test [6] (setting [7]); 98% (active) in test [6] (setting [8]); 27.4% in test [6] (at 50.0 µM).
Take `CC(=O)OCC1OC(c2cccc3c2c2ccccc2n3S(=O)(=O)c2ccccc2)C(O)C1O` (stereo not given): the growth inhibition in test [1] (setting [7]) was 1%; in test [1] (setting [8]) it was 93% (active); in test [1] (at 50.0 µM) it was 17.4%; in test [2] (setting [7]) it was 1%; in test [2] (setting [8]) it was 97% (active); in test [2] (at 50.0 µM), -0.7%. For the same molecule, the growth inhibition was -1% in test [3] (setting [7]); 97% (active) in test [3] (setting [8]); 7.15% in test [3] (at 50.0 µM); 2% in test [4] (setting [7]); 98% (active) in test [4] (setting [8]); 1.25% in test [4] (at 50.0 µM). For the same molecule, the growth inhibition in test [5] (setting [7]) is 0%; in test [5] (setting [8]), 98% (active); in test [5] (at 50.0 µM), 7.8%; in test [6] (setting [7]), 1%; in test [6] (setting [8]) it was 98% (active); in test [6] (at 50.0 µM), 37.9%.
On to `Cc1ccc(C)c(C2CCCCC2O)c1` (stereo not given), for which the growth inhibition is -1% in test [1] (setting [7]); -80% in test [1] (setting [8]); 4.5% in test [1] (at 50.0 µM); -8% in test [2] (setting [7]); -25% in test [2] (setting [8]); -11.7% in test [2] (at 50.0 µM). The growth inhibition was -1% in test [3] (setting [7]); -23% in test [3] (setting [8]); -9.1% in test [3] (at 50.0 µM); 9% in test [4] (setting [7]); -5% in test [4] (setting [8]); 71.5% (active) in test [4] (at 50.0 µM). For the same molecule, the growth inhibition is -13% in test [5] (setting [7]); -87% in test [5] (setting [8]); 51.1% in test [5] (at 50.0 µM); 0% in test [6] (setting [7]); -40% in test [6] (setting [8]); -16.1% in test [6] (at 50.0 µM).
With `NC(N)=Nc1ccc(Cc2ccc(N=C(N)N)cc2)cc1`, the growth inhibition was 0% in test [1] (setting [7]); -3% in test [1] (setting [8]); -33.2% in test [1] (at 50.0 µM); 0% in test [2] (setting [7]); -4% in test [2] (setting [8]); -58% in test [2] (at 50.0 µM). The growth inhibition is 2% in test [3] (setting [7]); 0% in test [3] (setting [8]); -17.9% in test [3] (at 50.0 µM); 3% in test [4] (setting [7]); 2% in test [4] (setting [8]); 45% in test [4] (at 50.0 µM). For the same molecule, the growth inhibition in test [5] (setting [7]) is 3%; in test [5] (setting [8]), 2%; in test [5] (at 50.0 µM) it was -10.2%; in test [6] (setting [7]), -6%; in test [6] (setting [8]), -4%; in test [6] (at 50.0 µM) it was -39%.
Turning to `CN(C)C(=O)c1ccccc1SC(=S)NCc1ccccc1`, the growth inhibition was 0% in test [1] (setting [7]); 99% (active) in test [1] (setting [8]); 98.1% (active) in test [1] (at 50.0 µM); -2% in test [2] (setting [7]); 99% (active) in test [2] (setting [8]); 91.3% (active) in test [2] (at 50.0 µM). Also, the growth inhibition is 2% in test [3] (setting [7]); 93% (active) in test [3] (setting [8]); 95.8% (active) in test [3] (at 50.0 µM); -3% in test [4] (setting [7]); 99% (active) in test [4] (setting [8]); 95.3% (active) in test [4] (at 50.0 µM). Moreover, the growth inhibition in test [5] (setting [7]) was -7%; in test [5] (setting [8]), 99% (active); in test [5] (at 50.0 µM), 88.2% (active); in test [6] (setting [7]), -3%; in test [6] (setting [8]), 98% (active); in test [6] (at 50.0 µM), 96.6% (active).
As to `CN(C)CCNC(=O)c1cccc2ccc(-c3ccc(-c4ccccc4)cc3)nc12`, the growth inhibition in test [1] (setting [7]) is 4%; in test [1] (setting [8]), 99% (active); in test [1] (at 50.0 µM) it was 99.2% (active); in test [2] (setting [7]) it was -1%; in test [2] (setting [8]), 98% (active); in test [2] (at 50.0 µM), 99.6% (active). Also, the growth inhibition is -1% in test [3] (setting [7]); 99% (active) in test [3] (setting [8]); 99.2% (active) in test [3] (at 50.0 µM); 1% in test [4] (setting [7]); 99% (active) in test [4] (setting [8]); 98.5% (active) in test [4] (at 50.0 µM). The growth inhibition in test [5] (setting [7]) was -41%; in test [5] (setting [8]), 99% (active); in test [5] (at 50.0 µM), 99.1% (active); in test [6] (setting [7]), 0%; in test [6] (setting [8]), 99% (active); in test [6] (at 50.0 µM), 99.4% (active).
Regarding `C=CC(=O)N1C/C(=C\c2ccccc2)C(=O)/C(=C/c2ccccc2)C1`, the growth inhibition in test [1] (setting [7]) was 44%; in test [1] (setting [8]), 75% (active); in test [1] (at 50.0 µM), 73.8% (active); in test [2] (setting [7]) it was 37%; in test [2] (setting [8]), 80% (active); in test [2] (at 50.0 µM), 80.2% (active). Further, the growth inhibition is 49% in test [3] (setting [7]); 90% (active) in test [3] (setting [8]); 71.7% (active) in test [3] (at 50.0 µM); 39% in test [4] (setting [7]); 58% in test [4] (setting [8]); 48.2% in test [4] (at 50.0 µM). Also, the growth inhibition in test [5] (setting [7]) was 40%; in test [5] (setting [8]), 87% (active); in test [5] (at 50.0 µM) it was 78.5% (active); in test [6] (setting [7]) it was 50%; in test [6] (setting [8]), 94% (active); in test [6] (at 50.0 µM), 84.7% (active).
With `Cc1ccc(C)c(C(=O)/C=C/C(=O)O)c1`, the growth inhibition in test [1] (setting [7]) is 29%; in test [1] (setting [8]), 100% (active); in test [1] (at 50.0 µM), 52.5%; in test [2] (setting [7]) it was 22%; in test [2] (setting [8]), 99% (active); in test [2] (at 50.0 µM), 70.7% (active). Further, the growth inhibition in test [3] (setting [7]) was 32%; in test [3] (setting [8]), 100% (active); in test [3] (at 50.0 µM), 61.5%; in test [4] (setting [7]) it was 15%; in test [4] (setting [8]) it was 99% (active); in test [4] (at 50.0 µM), 40.6%. Further, the growth inhibition in test [5] (setting [7]) is 27%; in test [5] (setting [8]) it was 98% (active); in test [5] (at 50.0 µM) it was 64.1%; in test [6] (setting [7]) it was 42%; in test [6] (setting [8]) it was 98% (active); in test [6] (at 50.0 µM), 65.1%.
As to `Cc1ccc([N+](=O)[O-])cc1Cl`, the growth inhibition was -3% in test [1] (setting [7]); -4% in test [1] (setting [8]); -4.35% in test [1] (at 50.0 µM); 2% in test [2] (setting [7]); -2% in test [2] (setting [8]); -8.45% in test [2] (at 50.0 µM). Further, the growth inhibition in test [3] (setting [7]) is 1%; in test [3] (setting [8]), -1%; in test [3] (at 50.0 µM) it was -2.6%; in test [4] (setting [7]), -2%; in test [4] (setting [8]), -1%; in test [4] (at 50.0 µM), 93.2% (active). Further, the growth inhibition was -3% in test [5] (setting [7]); -4% in test [5] (setting [8]); -3.85% in test [5] (at 50.0 µM); -1% in test [6] (setting [7]); -6% in test [6] (setting [8]); -2.45% in test [6] (at 50.0 µM).
